# Measured values reported in article PMC13083723 (Patterns, 2026).
# Among all 5,400 compounds or so, about 190 (3.5%) showed an effect of 50% or more. Shown is part of a subset that was picked to be rich in strong results. Residues, ends and D or L forms follow the SMILES beside them. *: point of attachment. NHCH2CH2OH = OCCN*; For = O=C*
# Tested on: Vero-E6
# Test: primary screen, phospholipidosis by LipidTOX staining; higher = more effect of the substance
# Settings: 10 µM
# Procedure, shortened: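 Drug-induced phospholipidosis detected with HCS LipidTOX Red reagent in Vero-E6 cells. Compounds tested at 10 μM, with amiodarone (10 μM) as positive control and DMSO (0.1 v/v %) as vehicle.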
row,Compound,result_ITMP [%]
1,CN(CC[C@@H](Oc1ccc(-c2ccccc2)cc1)c1ccc(F)cc1)CC(=O)O,0.25
2,Cc1cccn2c(=O)c(-c3nn[n-]n3)cnc12,-2.44
3,COc1ccc2[nH]cc(C3=CCNCC3)c2c1,-0.41
4,CCC[C@@H]1CC2=CC(=O)CC[C@]2(C)[C@H]2CC[C@@]3(C)[C@@H](CC[C@@]3(O)CCC(=O)[O-])[C@H]12,-2.26
5,Nc1ccc(C(=O)[O-])c(O)c1,-0.28
6,CCOc1ccc(/N=C(/C)Nc2ccc(OCC)cc2)cc1,3.29
7,COc1cc(/C=C/C(=O)[O-])ccc1O,-1.05
8,COc1cc(C)c2c(Oc3cccc(C(F)(F)F)c3)c(OC)cc(NC(C)CCCN)c2n1 (stereo not drawn),51.6
9,COc1ccc(CCN(C)CCc2ccc(OC)c(OC)c2)cc1OC,-1.15
10,O=C(N[C@H]1CN2CCC1CC2)c1ccc(Cl)cc1,-0.98
11,CCC1=C[C@@H]2C[N@@]3CCc4c([nH]c5ccccc45)[C@@](C(=O)OC)(C2)[C@@H]13,6.61
12,C/C(=N\NC(=S)NNC(=S)Nc1ccccc1Cl)c1ccccn1,-0.18
13,C#C[C@]1(OC(C)=O)CCC2C3CCC4=C/C(=N/O)CCC4C3CC[C@@]21CC (stereo partly drawn),1.9
14,[Cl][Ru]([Cl])([Cl])[Cl].c1ccc2[nH]ncc2c1.c1ccc2[nH]ncc2c1,-2.33
15,CCNC(=O)CCC(N)C(=O)O (stereo in doubt),-4.2
16,C=C1/C(=C\C=C2/CCC[C@]3(C)[C@@H]([C@H](C)CCCC(C)(C)O)CC[C@@H]23)C[C@@H](O)C[C@@H]1O,-1.95
17,C[C@]12CC[C@H](O)C[C@H]1CC[C@@H]1[C@@H]2CC[C@]2(C)[C@@](O)(c3ccoc3)CC[C@]12O,-7.29
18,COc1cc(C(=O)NCC2(N(C)C)CCCC2)cc(OC)c1OCc1ccccc1,25.4
19,COc1cc2c(cc1O)C(CCc1ccc(Cl)cc1)N(C)CC2 (stereo not drawn),64
20,COC(=O)C1=C(C)NC(C)=C(C(=O)OCCN2CCN(C(c3ccccc3)c3ccccc3)CC2)C1c1cccc([N+](=O)[O-])c1 (stereo not drawn),11.6
21,C=CC(=O)Nc1cc2c(Nc3ccc(F)c(Cl)c3)ncnc2cc1C#CC(C)(C)N1CCN(C)CC1,36.6
22,CC(C)Cc1ccc(C(C)C(=O)O)cc1 (stereo not drawn) [R4A_0001344_001 / SPE_M64062803],-5.52
23,COC1C(OC(=O)NC(=O)CCl)CCC2(CO2)C1C1(C)OC1CC=C(C)C (stereo not drawn),11.3

row,Compound,result_ITMP [%]
1,CS(=O)(=O)c1ccc(-c2cn3ccccc3n2)cc1,-2.12
2,CCN(CCO)CCCC(C)Nc1ccnc2cc(Cl)ccc12 (stereo not drawn),1.54
3,CN1CCN(C2=Nc3ccccc3Sc3ccc(Cl)cc32)CC1,26.7
4,CO[C@@]1(NC(=O)Cc2cccs2)C(=O)N2C(C(=O)[O-])=C(COC(N)=O)CS[C@@H]21,-2.27
5,OC[C@@H](O)[C@@H](O)[C@@H](O)CO,-6.6
6,COc1ccc(NC(=O)c2ccc(-c3ccc(-c4noc(C)n4)cc3C)cc2)cc1N1CCN(C)CC1,142
7,CN1CCN(c2ccc(-c3cccc(CN4CCOCC4)c3)cc2NC(=O)c2c[nH]c(=O)cc2C(F)(F)F)CC1,-0.45
8,CN/C(=N\C#N)NCCSCc1csc(N=C(N)N)n1,2.7
9,CC(C)Oc1ccc(-c2nc(-c3cccc4c3CCC4NCCC(=O)O)no2)cc1C#N (stereo not drawn),-0.21
10,CCN(CC)C(C)CN1c2ccccc2Sc2ccccc21 (stereo not drawn),63.9
11,C[C@H]1[C@H](C)CC[C@]2(C(=O)O)CC[C@]3(C)C(=CC[C@@H]4[C@@]5(C)CC[C@H](O)C(C)(C)[C@@H]5CC[C@]43C)[C@H]12,-0.84
12,C[C@H](Nc1ncnc2[nH]cnc12)c1cc2ccc(F)cc2nc1-c1ccccn1 [R4A_0002240_001 / SPE_K21077415],-0.96
13,O=C(O)Cc1ccc(OCc2ccccc2)c(Cl)c1,2.22
14,COC(=O)C1=C(C)NC(C)=C(C(=O)NCCCN2CCC(c3ccccc3)(c3ccccc3)CC2)C1c1ccc([N+](=O)[O-])cc1 (stereo not drawn),60.6
15,CCOC(=O)OC(C)OC(=O)C1N2C(=O)C(NC(=O)[C@H](N)c3ccccc3)C2SC1(C)C (stereo partly drawn),-2.51
16,O=P([O-])(O)C(Cl)(Cl)P(=O)([O-])O,-2.27
17,O=[N+]([O-])O[C@@H]1CO[C@H]2[C@@H]1OC[C@@H]2O,-9.17
18,CC(C)N(C[C@H]1O[C@@H](n2cnc3c(N)ncnc32)[C@H](O)[C@@H]1O)C1CC(CCc2nc3cc(C(C)(C)C)ccc3[nH]2)C1 (stereo partly drawn),-3.75
19,CC(Cc1cccc(C(F)(F)F)c1)NCCOC(=O)c1ccccc1 (stereo not drawn),6.92
20,CN(C)CCOC1=Cc2ccccc2Sc2ccc(Cl)cc21,13.9
21,CC[C@@H](C)C[C@@H](C)CCCCCCCCC(=O)N[C@H]1C[C@@H](O)[C@@H](NCCN)NC(=O)[C@@H]2[C@@H](O)CCN2C(=O)[C@H]([C@H](O)CCN)NC(=O)[C@H]([C@H](O)[C@@H](O)c2ccc(O)cc2)NC(=O)[C@@H]2C[C@@H](O)CN2C(=O)[C@H]([C@@H](C)O)NC1=O,-8.5
22,Cc1[nH]c2ccc(Cl)cc2c1C1=CCNCC1,96.8
23,O=C([O-])c1nc(=O)[nH]c(=O)[nH]1,-2.23

row,Compound,result_ITMP [%]
1,CN(C)CCNc1nc2cc(O)ccc2c2c1C(=O)c1ccccc1-2,76.7
2,CC(N)Cc1cccc(O)c1 (stereo not drawn),-6.46
3,O=c1ccn([C@@H]2O[C@H](COP(=O)([O-])OP(=O)([O-])OP(=O)([O-])O)C(O)C2O)c(=O)[nH]1 (stereo partly drawn),0.02
4,CSc1ccc2c(c1)C(N1CCN(C)CC1)Cc1ccccc1S2 (stereo not drawn),79.9
5,C[C@]12CC[C@H]3[C@@H](CCC4=CC(=O)CC[C@@H]43)[C@@H]1CC[C@@H]2O,-1.6
6,COc1cc(C(=O)NC2CCN(C)CC2)c(F)cc1Nc1ncc2c(n1)N(C1CCCC1)CC(F)(F)C(=O)N2C,69.4
7,COc1ccc2c(c1)N(C[C@H](C)CN(C)C)c1ccccc1S2,53
8,Clc1ccc2c(c1)N=C(N1CCNCC1)c1ccccc1N2,77.7
9,CC(C)CC(NC(=O)C(C)NC(=O)CNC(=O)C(NC=O)C(C)C)C(=O)NC(C)C(=O)NC(C(=O)NC(C(=O)NC(C(=O)NC(Cc1c[nH]c2ccccc12)C(=O)NC(CC(C)C)C(=O)NC(Cc1c[nH]c2ccccc12)C(=O)NC(CC(C)C)C(=O)NC(Cc1c[nH]c2ccccc12)C(=O)NC(CC(C)C)C(=O)NC(Cc1c[nH]c2ccccc12)C(=O)NCCO)C(C)C)C(C)C)C(C)C (stereo not drawn) (For-VGALAVVVWLWLWLW-NHCH2CH2OH; configuration not given here),-8.15
10,C=C1/C(=C\C=C2/CCC[C@]3(C)[C@@H]([C@H](C)/C=C/[C@H](C)C(C)(C)O)CC[C@@H]23)C[C@@H](O)C[C@@H]1O,-2.3
11,C[N+](C)(C)CC(=O)[O-],-1.21
12,c1ccc([C@@H]2C[C@H]2NC2CCNCC2)cc1,27.9
13,O=C1Nc2ccc(Cl)c3c2C1(CCCCN1CC=C(c2ccc(Cl)cc2)CC1)CCC3 (stereo not drawn),70.2
14,CNCC[C@H](Oc1cccc2ccccc12)c1cccs1,92.6
15,CC1(C)S[C@@H]2[C@H](NC(=O)COc3ccccc3)C(=O)N2[C@H]1C(=O)[O-],-2.47
16,CCCCOc1cc(C(=O)OCCN(CC)CC)ccc1N,18.9
17,C[C@@H](O[C@H]1OCCN(Cc2n[nH]c(=O)[nH]2)[C@H]1c1ccc(F)cc1)c1cc(C(F)(F)F)cc(C(F)(F)F)c1,2.55
18,COc1cc(N2CCC(N(C)C)CC2)ccc1Nc1ncc(Cl)c(Nc2ccccc2P(C)(C)=O)n1,51.8
19,COc1ccc(COc2ccc(Cc3cnc(N)nc3N)cc2OC)cc1,-3.18
20,C=CC(=O)Nc1cccc(Oc2nc(Nc3ccc(N4CCN(C)CC4)cc3OC)ncc2Cl)c1,-1.32
21,CN[C@@H]1Cc2cccc3nc(O)n(c23)C1,5.61
22,Cc1ccc(C(=O)C(C)CN2CCCCC2)cc1 (stereo not drawn),-4.52
23,COc1cc2c(N3CCN(C(=O)Nc4ccc(OC(C)C)cc4)CC3)ncnc2cc1OCCCN1CCCCC1,23
